Source: PubChem
Most compounds without a hit are left out; they make up all but 1.3% or so of the library.
BJeLR viability: MLPCN primary cell-based screen for lethality selective to Ras in HRASV12 cells | BJeLR (HRASV12) viability, CellTiter-Glo ATP luminescence, 48 h | inhibition, % (no concentration beside the values) | 300,000 tested, 0.17% active | AID 1554, 2009; in the data active = inhibition above about 50%; inconclusive = no clear call, values can overlap the other calls
UGM FP inh: M. tuberculosis UGM enzyme inhibitors, primary screen, biochemical, fluorescence polarization, single point; purified UGM, fluorescence polarization probe displacement; 320,000 tested, 0.06% active; inhibition, % at 10 µM; in the data active = inhibition above about 10%, passing the limit was not always enough; inconclusive = no clear call, values can overlap the other calls
Rv3671c protease: Rv3671c serine protease inhibitors, primary screen, biochemical, fluorescence polarization, M. tuberculosis H37Rv | P9WHR9 | inhibition, % at 5.96 µM | 320,000 tested, 0.048% active | AID 2606, 2010; in the data active = inhibition above about 38%;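 note: extracellular domain of Rv3671c used as enzyme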
Target sequence (P9WHR9 whole entry, looked up, the tested form may be a part): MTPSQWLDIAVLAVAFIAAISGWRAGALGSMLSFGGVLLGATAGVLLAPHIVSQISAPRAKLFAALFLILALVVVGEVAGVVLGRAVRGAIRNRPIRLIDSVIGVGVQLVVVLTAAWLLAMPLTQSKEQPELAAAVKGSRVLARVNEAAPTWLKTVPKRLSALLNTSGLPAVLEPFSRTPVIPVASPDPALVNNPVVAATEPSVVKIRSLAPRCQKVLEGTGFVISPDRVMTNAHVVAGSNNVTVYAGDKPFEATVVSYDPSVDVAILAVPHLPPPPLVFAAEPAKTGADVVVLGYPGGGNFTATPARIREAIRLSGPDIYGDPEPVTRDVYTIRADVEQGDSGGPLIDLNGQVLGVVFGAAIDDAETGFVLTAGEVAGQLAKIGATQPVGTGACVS
FadD28 FP inh: inhibitors of FadD28 bisubstrate probe binding, primary screen, biochemical, fluorescence polarization, single point; 360,000 tested, 0.22% active; Mycobacterium tuberculosis FadD28 fatty-acid-AMP ligase; AID 588549, 2011; inhibition, % at 12.5 µM; in the data active = inhibition above about 8.5%, passing the limit was not always enough; inconclusive = no clear call, values can overlap the other calls
RecA intein inh: Mtb RecA intein splicing inhibitors, primary screen, biochemical, fluorescence, HTS. 290,000 tested, 0.75% active. Protein RecA (Mycobacterium tuberculosis (strain ATCC 25618 / H37Rv)), P9WHJ3. AID 2221, 2009. inhibition, % (no concentration beside the values). cell-free RecA intein splicing; in the data active = inhibition above about 30%; inconclusive = no clear call, values can overlap the other calls
PrP 5UTR inh: inhibition of PrP 5' UTR reporter expression. cell-based PrP 5' UTR mRNA reporter, plate reader. inhibition, % (concentration not given with the values). 340,000 tested, 0.35% active. AID 488862, 2010; in the data active = inhibition above about 52%
PrP UTR cherry: prion 5' UTR mRNA inhibition, cherry-pick retest; inhibition, % at 2.5 µM; AID 504592, 2011; cell-based prion protein 5' UTR reporter, plate reader; shares compounds with PrP 5UTR inh; 1,100 tested, 48% active; in the data active = inhibition above about 54%; inconclusive = no clear call, values can overlap the other calls
Each line names hits and unclear results; the compound was inactive in the other large screens (follow-up assays come after a bar, where shown); ! = not active in a repeat.

Cc1noc(C)c1-c1ccc(C(=O)N2CCN(C)CC2)c2occc12	none (no result: BJeLR viability, UGM FP inh, Rv3671c protease, RecA intein inh, PrP 5UTR inh)
Cc1ccc(S(=O)(=O)N2CCOCC2)cc1NC(=O)CSc1nnnn1C1CC1	none (no result: BJeLR viability, UGM FP inh, Rv3671c protease, RecA intein inh, PrP 5UTR inh)
O=C(NCCN1CCOCC1)c1ccncc1	none
Cc1ccc(C(=O)Nc2nc3ccccc3[nH]2)cc1	PrP 5UTR inh 61 (no result: RecA intein inh) | PrP UTR cherry 65
COc1ccccc1-c1nnc2n1N=C(c1ccc(O)c(O)c1)CS2	PrP 5UTR inh 61 | PrP UTR cherry 90
COc1cccc(CC(=S)N2CCOCC2)c1	none
COc1ccccc1NS(=O)(=O)c1cc(C(=O)N2CCCC2)ccc1F	none (no result: BJeLR viability, UGM FP inh, Rv3671c protease, RecA intein inh)
C=CCSc1nnc(NC(=O)CSc2nnc(C)s2)s1	PrP 5UTR inh 81 | PrP UTR cherry inactive
COCCn1c(C)cc(C(=O)CSc2nnnn2C2CCCC2)c1C	PrP 5UTR inh 64 (no result: BJeLR viability, RecA intein inh) | PrP UTR cherry 57
O=C(Nc1cccc(O)c1)c1cc(-c2ccc3c(c2)OCO3)on1	PrP 5UTR inh 58 | PrP UTR cherry inconclusive
O=C(Nc1cccc(S(=O)(=O)N2CCOCC2)c1)c1cnn2c(C(F)F)cc(-c3ccccc3)nc12	PrP 5UTR inh 80 | PrP UTR cherry inactive
COC(=O)c1cccc(NC(=O)/C=C/c2ccc3c(c2)OCO3)c1	PrP 5UTR inh 65 | PrP UTR cherry inactive
CC1CCN(C(=O)CCC(=O)Nc2ccc([N+](=O)[O-])cc2)CC1	none (no result: BJeLR viability, UGM FP inh, Rv3671c protease, RecA intein inh, PrP 5UTR inh)
O=[N+]([O-])c1ccc(O)c2cccnc12	none (no result: RecA intein inh)
CC(Oc1ccc(Cl)cc1Cl)c1nc(-c2ccc(NC(=O)c3ccncc3)cc2)no1 (configuration not stated)	none
C#C[C@]1(O)CC[C@H]2[C@@H]3CCc4cc(OC5CCCC5)ccc4[C@H]3CC[C@@]21C	PrP 5UTR inh 61! | PrP UTR cherry inactive
CN(Cc1ccc(Cl)cc1Cl)C(=O)CNC(=O)c1ccc2c(c1)OCO2	none
O=C(CSc1nnc(-c2ccc(Br)cc2)o1)Nc1cccc(C(=O)O)c1	PrP 5UTR inh 71 | PrP UTR cherry 80
Nc1ccc(C(=O)N/N=C/c2cn(Cc3ccccc3F)c3ccccc23)cc1	none (no result: Rv3671c protease)
CN1C(=O)C(=Cc2ccc(N3CCCCC3)o2)C(=O)N(C)C1=S	PrP 5UTR inh 54 | PrP UTR cherry inactive
Cc1cc(C)n(-c2ccc(C(=O)O)cc2)n1	none
Cc1ccc(N2C(=O)c3cccc4c(N5CCN(C)CC5)ccc(c34)C2=O)c2cccnc12	none (no result: FadD28 FP inh, PrP 5UTR inh)
COc1ccc(C(=O)OCC(=O)c2ccco2)cc1[N+](=O)[O-]	none (no result: BJeLR viability, UGM FP inh, Rv3671c protease, RecA intein inh, PrP 5UTR inh)
O=C(c1ccc2c3c(cccc13)CC2)C1CCCN(Cc2ccc(OCCO)cc2)C1 (configuration not stated)	PrP 5UTR inh 87 | PrP UTR cherry inactive
Cc1nc(C)n(C(C)CNC(=O)c2ccco2)n1 (configuration not stated)	PrP 5UTR inh 61 (no result: Rv3671c protease) | PrP UTR cherry inactive
COc1ccc(CN2C(=O)NC(=O)/C(=C\c3cc(OC)c(OC)c(OC)c3)C2=O)cc1	none
CC(=O)OC(C)(C)/C=C/C(=O)[C@](C)(O)[C@H]1[C@H](O)C[C@@]2(C)[C@@H]3CC=C4[C@H](C[C@H](O)C(=O)C4(C)C)[C@]3(C)C(=O)C[C@]12C	PrP 5UTR inh 79 (no result: BJeLR viability, UGM FP inh, Rv3671c protease, RecA intein inh) | PrP UTR cherry 88
CN(Cc1ccccc1)C(=O)Cn1nnc(-c2ccccc2)c1COc1ccc2ccccc2c1	none (no result: BJeLR viability, UGM FP inh, Rv3671c protease, RecA intein inh, PrP 5UTR inh)
C=CCOc1ccc(CNc2ccc3[nH]c(=O)[nH]c3c2)cc1OC	none (no result: BJeLR viability, UGM FP inh, Rv3671c protease, RecA intein inh)
CC(=O)OC[C@]12CCC(C)=C[C@H]1O[C@@H]1[C@H](O)[C@@H](OC(C)=O)[C@@]2(C)[C@]12CO2	PrP 5UTR inh 90 (no result: BJeLR viability, RecA intein inh) | PrP UTR cherry 97
C[C@@H]1C[C@@H]([C@H](O)CC2CC(=O)NC(=O)C2)C(=O)[C@@H](C)C1	none (no result: BJeLR viability, RecA intein inh)
COc1ccccc1NC(=O)c1oc2ccccc2c1NC(=O)c1cc(OC)c(OC)c(OC)c1	PrP 5UTR inh 56 | PrP UTR cherry 84
COc1ccc(C(=O)NCCCNC(=O)c2cc3ccccc3[nH]2)cc1OC	PrP 5UTR inh 78 | PrP UTR cherry inactive
COc1ccc(F)c(C2C(C#N)=C(N)Oc3n[nH]c(C(C)(C)C)c32)c1 (configuration not stated)	none
CCCNC(=O)C1(C)CCCN(CCC(=O)c2ccccc2)C1 (configuration not stated)	none (no result: BJeLR viability, UGM FP inh, Rv3671c protease, RecA intein inh, PrP 5UTR inh)
Cc1ccc2nc(SC(C)C(=O)N3CCCCC3)[nH]c2c1 (configuration not stated)	PrP 5UTR inh 66 | PrP UTR cherry inactive
Cc1ccc(S(=O)(=O)N2CCN(C(=O)N(C)C)CC2)cc1	PrP 5UTR inh 62 | PrP UTR cherry inactive
CCOC(=O)C1(Cc2ccccc2)CCCN(Cc2ccc(OCC)c(CO)c2)C1 (configuration not stated)	PrP 5UTR inh 52 | PrP UTR cherry inactive
O=C(O)c1cccc(-c2noc(-c3cccc(Cl)c3)n2)c1	PrP 5UTR inh 81 (no result: BJeLR viability, RecA intein inh) | PrP UTR cherry 84
O=C(Nc1ccccn1)c1cc2ccccc2o1	PrP 5UTR inh 59 | PrP UTR cherry 57
Cc1ccc(C(=O)Nc2cnc3ccccc3c2)cc1	PrP 5UTR inh 89 | PrP UTR cherry 87
Cc1cccc(/C=N/Nc2ccc3ccccc3n2)c1	PrP 5UTR inh 75 | PrP UTR cherry 66
c1ccc(-c2noc(-c3ccc4c(c3)OCO4)n2)nc1	BJeLR viability 92, PrP 5UTR inh 86 | PrP UTR cherry 85
COc1cc(SC)ccc1C(=O)Nc1nc2ccccc2[nH]1	BJeLR viability 121, PrP 5UTR inh 96 | PrP UTR cherry 98
COc1ccccc1C(=O)N1CCCC1(C#N)c1ccccc1 (configuration not stated)	PrP 5UTR inh 83 | PrP UTR cherry inactive
